Measurements published in PubChem BioAssay.
Values without a mark were called inactive. For some of these results: Measured potencies and affinities stand elsewhere. Activity calls are given as the source filed them. Unless noted, no rule for the calls is given here.

Assays:
[1] = antimalarial activity against Dd2 strain (AID 2302;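 active = growth inhibition above 50% at the single 2 µM test dose, taken to imply half-maximal potency below 2 µM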;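 also: 0% = DMSO untreated growth and 100% = chloroquine plus artemisinin killed control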); settings: P. falciparum Dd2 in RBCs, LDH growth readout, 72 h; at 2 µM; stronger effect = higher value
[2] = HepG2 cytotoxicity, primary screen, cytotoxicity control for P. falciparum antimalarial project, cell-based, ATP luminescence (AID 2303;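 active = inhibition above 50%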;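 also: 0% = DMSO wells and 100% = digitonin-killed cells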); settings: HepG2 viability, 24-48 h, at 10 µM, stronger effect = higher value
[3] = target: L-lactate dehydrogenase (Plasmodium falciparum (isolate CDC / Honduras)) (UniProt Q27743); test: PfLDH activity inhibition – cell lysate, 3D7 strain, counter-screen for P. falciparum growth inhibition project (AID 2304);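 also: 0% = vehicle and 100% = reference inhibitor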; settings: P. falciparum 3D7 crude extract, LDH APAD/NBT absorbance; at 2 µM; stronger effect = higher value
Chain of L-lactate dehydrogenase (Plasmodium falciparum (isolate CDC / Honduras)) (Q27743 whole entry, looked up): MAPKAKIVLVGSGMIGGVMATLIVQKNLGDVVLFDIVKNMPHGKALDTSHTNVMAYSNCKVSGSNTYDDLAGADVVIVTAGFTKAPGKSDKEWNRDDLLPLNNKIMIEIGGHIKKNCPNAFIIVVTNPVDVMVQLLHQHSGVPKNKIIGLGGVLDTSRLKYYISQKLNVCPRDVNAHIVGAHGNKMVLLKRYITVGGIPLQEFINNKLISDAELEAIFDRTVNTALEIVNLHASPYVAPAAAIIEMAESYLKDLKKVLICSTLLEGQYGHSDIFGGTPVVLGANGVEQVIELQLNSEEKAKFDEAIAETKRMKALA

[4] = inhibition of 3D7 malaria parasite growth – strain 3D7 (AID 2306);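 also: 0% = DMSO wells and 100% = chloroquine plus artemisinin control wells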; settings: P. falciparum 3D7 erythrocytic growth, LDH absorbance, 72 h; at 2 µM; stronger effect = higher value
[5] = target: Calcium-dependent protein kinase 1 (Plasmodium falciparum (isolate 3D7)) (UniProt P62344); test: PfCDPK1 kinase inhibitors, biochemical, TCAMS library (AID 1159585; cut-off not given, nearly all actives have IC50 up to about 0.98 µM;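 also: inhibitors leave more ATP so luminescence rises with inhibition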); settings: recombinant PfCDPK1, Kinase-Glo ATP depletion luminescence
Chain of Calcium-dependent protein kinase 1 (Plasmodium falciparum (isolate 3D7)) (P62344 whole entry, looked up): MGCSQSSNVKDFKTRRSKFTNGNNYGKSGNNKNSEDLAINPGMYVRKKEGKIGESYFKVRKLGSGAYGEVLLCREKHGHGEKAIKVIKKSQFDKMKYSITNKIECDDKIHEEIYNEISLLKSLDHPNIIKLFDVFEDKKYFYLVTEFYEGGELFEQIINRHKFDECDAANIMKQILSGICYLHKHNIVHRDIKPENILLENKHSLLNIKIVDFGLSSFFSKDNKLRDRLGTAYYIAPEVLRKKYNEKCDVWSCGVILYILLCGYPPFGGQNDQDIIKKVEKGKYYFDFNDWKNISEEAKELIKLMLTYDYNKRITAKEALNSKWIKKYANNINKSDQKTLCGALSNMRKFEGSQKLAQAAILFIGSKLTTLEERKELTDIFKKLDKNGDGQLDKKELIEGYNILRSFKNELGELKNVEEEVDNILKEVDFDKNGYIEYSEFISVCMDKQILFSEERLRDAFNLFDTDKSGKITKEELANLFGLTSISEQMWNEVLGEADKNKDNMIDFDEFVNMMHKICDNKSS

[6] = target: Plasmodium falciparum protein kinase 6 (PK6, PF3D7_1337100) (UniProt Q8IDW1); test: PfPK6 kinase inhibitors, biochemical, TCAMS library (AID 1159586); settings: recombinant PfPK6, Kinase-Glo ATP depletion luminescence
Chain of Plasmodium falciparum protein kinase 6 (PK6, PF3D7_1337100) (Q8IDW1 1-305): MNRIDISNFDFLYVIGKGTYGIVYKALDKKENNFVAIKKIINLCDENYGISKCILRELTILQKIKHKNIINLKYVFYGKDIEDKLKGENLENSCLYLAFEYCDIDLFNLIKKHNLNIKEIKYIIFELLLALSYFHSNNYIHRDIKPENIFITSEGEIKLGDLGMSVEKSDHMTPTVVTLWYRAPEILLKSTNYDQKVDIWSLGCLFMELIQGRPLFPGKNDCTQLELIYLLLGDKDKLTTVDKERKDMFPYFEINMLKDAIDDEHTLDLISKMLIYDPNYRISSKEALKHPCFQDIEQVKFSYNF

[7] = target: Protein kinase 7 (PK7), Plasmodium falciparum 3D7 (PF3D7_0213400) (UniProt Q7YTF7); test: inhibition of Plasmodium PK7 catalytic activity – biochemical, TCAMS antimalarial set, Kinase-Glo luminescence (AID 1159587); settings: recombinant PfPK7, Kinase-Glo ATP depletion luminescence
Chain of Protein kinase 7 (PK7), Plasmodium falciparum 3D7 (PF3D7_0213400) (Q7YTF7 1-343): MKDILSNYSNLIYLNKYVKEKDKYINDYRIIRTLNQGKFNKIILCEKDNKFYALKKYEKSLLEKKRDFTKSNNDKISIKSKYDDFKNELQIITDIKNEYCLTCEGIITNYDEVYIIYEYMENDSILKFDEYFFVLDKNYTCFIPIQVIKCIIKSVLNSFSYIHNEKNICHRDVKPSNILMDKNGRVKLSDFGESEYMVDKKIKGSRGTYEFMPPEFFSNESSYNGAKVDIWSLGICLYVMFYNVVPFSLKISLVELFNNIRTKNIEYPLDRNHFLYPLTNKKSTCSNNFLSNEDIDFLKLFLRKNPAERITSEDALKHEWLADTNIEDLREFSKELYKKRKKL

[8] = target: Calcium-dependent protein kinase 4 (Plasmodium falciparum (isolate 3D7)) (UniProt Q8IBS5); test: PfCDPK4 kinase inhibitors, biochemical, TCAMS library (AID 1159588; cut-off not given, nearly all actives have IC50 up to about 0.91 µM); settings: recombinant PfCDPK4, Kinase-Glo ATP depletion luminescence
Chain of Calcium-dependent protein kinase 4 (Plasmodium falciparum (isolate 3D7)) (Q8IBS5 whole entry, looked up): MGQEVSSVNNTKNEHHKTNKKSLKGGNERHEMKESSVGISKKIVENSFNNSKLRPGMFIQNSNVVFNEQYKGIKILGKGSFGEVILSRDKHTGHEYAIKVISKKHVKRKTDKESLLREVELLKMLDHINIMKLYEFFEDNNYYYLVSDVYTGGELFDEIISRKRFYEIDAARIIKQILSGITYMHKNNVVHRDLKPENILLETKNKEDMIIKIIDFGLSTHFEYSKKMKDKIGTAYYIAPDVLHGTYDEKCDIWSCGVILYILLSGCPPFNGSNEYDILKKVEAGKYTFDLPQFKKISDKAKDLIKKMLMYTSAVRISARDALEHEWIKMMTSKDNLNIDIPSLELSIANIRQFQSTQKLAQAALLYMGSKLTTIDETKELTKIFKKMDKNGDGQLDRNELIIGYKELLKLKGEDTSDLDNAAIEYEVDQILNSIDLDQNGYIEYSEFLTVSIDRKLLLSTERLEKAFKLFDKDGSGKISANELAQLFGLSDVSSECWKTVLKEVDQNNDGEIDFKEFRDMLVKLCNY

SMILES	growth inhibition [1]	inhibition [2]	inhibition [3] [%]	growth inhibition [4]	outcome [5]	outcome [6]	outcome [7]	outcome [8]
c1ccc(CN2CCC(NCc3ccccc3-c3ccc(CNCc4ccc5c(c4)OCO5)cc3)CC2)cc1	49%	26%	3	102% (active)	inactive	inactive	inactive	inactive
COc1cccc(C(=O)NCc2cccs2)c1Oc1ccccc1	4%	-6%	-4	98% (active)	inactive	inactive	inactive	inactive
CCc1ccc(CNCC(CCNc2cc(=O)c3ccccc3[nH]2)NCc2cc(Br)cc(Br)c2)o1 (stereo unspecified)	92% (active)	-11%	1	100% (active)	inactive	inactive	inactive	inactive
Cc1cc(C(=O)Nc2ccc(-c3nc4ccccc4[nH]3)cc2)ccc1[N+](=O)[O-]	47%	55% (active)	1	101% (active)	inactive	inactive	inactive	inactive
NC(N)=Nc1ccc(NC(=O)Nc2ccc(N=C(N)N)cc2)cc1	74% (active)	-5%	1	85% (active)	inactive	inactive	inactive	inactive
O=C(Nc1ccc(CN2CCOCC2)cc1)c1ccc(-c2ccc(Cl)cc2)o1	11%	22%	-6	98% (active)	inactive	inactive	inactive	inactive
CN(C)C(=O)CCCn1c(CNCCCNc2cc(=O)c3ccccc3[nH]2)cc2c(Cl)cc(Cl)cc21	-4%	1%	-1	89% (active)	inactive	inactive	inactive	inactive
COc1cc2nc(N3CCC(C(N)=O)CC3)nc(NCc3ccccc3)c2cc1OC	23%	23%	-7	100% (active)	inactive	inactive	inactive	inactive
O=C(/C=C/c1ccc(Cl)c(Cl)c1)NCCCCCN1CCC(NC(=O)Nc2cccc(Cl)c2)CC1	13%	52% (active)	-1	102% (active)	inactive	inactive	inactive	inactive
CCN1CCN(c2cc(C)c3cc(NC(=O)c4ccc(OC)c(OC)c4)ccc3n2)CC1	23%	28%	1	90% (active)	inactive	inactive	inactive	inactive
O=C(NCCCCN1CCC(c2ccc3c(c2OCCO)CCCC3)CC1)c1ccc2oc(-c3ccc(C(F)(F)F)cc3)cc2c1	56% (active)	54% (active)	4	93% (active)	inactive	inactive	inactive	inactive
CCN(CC)CCN(Cc1ccc(-c2ccc(C(F)(F)F)cc2)cc1)C(=O)CN1C(CCc2cccc(F)c2F)=NS(=O)(=O)c2ccccc21	49%	36%	-1	101% (active)	inactive	inactive	inactive	inactive
CC(=O)Nc1ccc(CN(Cc2ccc(OC(C)(C)C)cc2)Cc2ccc3c(c2)OCCO3)cc1	75% (active)	7%	5	91% (active)	inactive	inactive	inactive	inactive
CN1CCCc2ccc(NC(=O)c3ccc(-c4cc(C(F)(F)F)nn4C)s3)cc2C1	34%	16%	-1	88% (active)	inactive	inactive	inactive	inactive
O=C(C=Cc1ccc(Cl)c(Cl)c1)NCCCCCN1CCCC(CCCNC(=O)/C=C/c2ccccc2)C1 (stereo unspecified)	12%	92% (active)	-4	98% (active)	inactive	inactive	inactive	inactive
O=C(NCCOc1ccccc1)[C@H](Cc1ccccc1)Nc1ccnc(NCC2CCCCC2)n1	73% (active)	80% (active)	5	96% (active)	inactive	inactive	inactive	inactive

SMILES	growth inhibition [1]	inhibition [2]	inhibition [3] [%]	growth inhibition [4]	outcome [5]	outcome [6]	outcome [7]	outcome [8]
CCCCOc1ccc(-n2c(Nc3ccccc3)nc3cc(S(N)(=O)=O)ccc32)cc1	72% (active)	0%	-6	90% (active)	inactive	inactive	inactive	inactive
O=C(c1cccc(-c2cccc(-c3nc4ccc(F)cc4[nH]3)c2)c1)N1CCCCC1CN1CCC(O)C1 (stereo unspecified)	100% (active)	36%	-5	90% (active)	inactive	inactive	inactive	inactive
CN(C)CCCOc1ccc(-c2csc(NC(N)=NCc3ccccc3)n2)cc1	97% (active)	57% (active)	5	100% (active)	inactive	inactive	inactive	inactive
CC(C)C(C(=O)Nc1ccc(S(=O)(=O)N(C)C)cc1)c1ccc(Cl)cc1 (stereo unspecified)	98% (active)	27%	-2	100% (active)	inactive	inactive	inactive	inactive
CCOc1ccccc1CNc1nccc(NCc2ccccc2OC)n1	66% (active)	50% (active)	-2	87% (active)	inactive	inactive	inactive	inactive
O=C(CN1CCCC1)Nc1cccc(C(=O)Nc2cccc(C(F)(F)F)c2)c1	83% (active)	9%	1	95% (active)	inactive	inactive	inactive	inactive
COc1ccc(CCNCCCCCCNCCc2ccc(Cl)cc2)c(Cl)c1OC	4%	88% (active)	5	101% (active)	inactive	inactive	inactive	inactive
O=C(C=Cc1ccc(Cl)c(Cl)c1)NCCCCCN1CCCC(CCCNS(=O)(=O)c2cccc3cccnc23)C1 (stereo unspecified)	16%	37%	2	96% (active)	inactive	inactive	inactive	inactive
CCc1sc(-c2ccc(C(C)(C)C)cc2)nc1C(=O)NCCCN1CCCC1=O	69% (active)	0%	-5	84% (active)	inactive	inactive	inactive	inactive
CN(C)c1nc2cc(-n3cnc4cc(-c5ccc(Cl)cc5)sc4c3=O)ccc2n1CCCN1CCCCC1	23%	55% (active)	1	97% (active)	inactive	inactive	inactive	inactive
CS(=O)(=O)N1CC2(CCN(CCC(NC(=O)/C=C/c3ccccc3)c3ccc(Cl)c(Cl)c3)CC2)c2ccccc21 (stereo unspecified)	55% (active)	18%	2	97% (active)	inactive	inactive	inactive	inactive
Cc1cc(NC(=O)c2cccs2)ccc1OC1CCN(Cc2ccc(F)cc2)CC1	92% (active)	7%	-1	94% (active)	inactive	inactive	inactive	inactive
COc1cc(C)nc2ccc(NC(=O)Nc3ccccc3[N+](=O)[O-])cc12	58% (active)	6%	-1	101% (active)	inactive	inactive	inactive	inactive
O=C(NC(CCCN1CCC2(CC1)OCc1ccccc12)c1ccc(Cl)c(Cl)c1)c1cc(C(F)(F)F)cc(C(F)(F)F)c1 (stereo unspecified)	99% (active)	55% (active)	5	100% (active)	inactive	inactive	inactive	inactive
COc1ccc(NC(=O)[C@H](Cc2ccccc2)Nc2cc(C)nc(NCC3CCCCC3)n2)cc1	83% (active)	9%	1	100% (active)	inactive	inactive	inactive	inactive
O=C(Nc1cccc(OCCN2CCCC2)c1)Nc1ccc(Cl)c(Cl)c1	22%	3%	-5	98% (active)	inactive	inactive	inactive	inactive
